In the library only some 13% were active in any assay of this set; here they are far more common.
LASV entry inh = qHTS for Inhibitors of binding or entry into cells for Lassa Virus; Lassa virus pseudotype entry inhibition, cell reporter; Potency, µM (series often up to 37.9 µM), inactives show top-dose activity change, negative = inhibition, hits mostly inhibitors; 1.2% of 300,000 active; AID 540256, 2011; calls by dose curve; tested in HEK293 cells; also: potency is read from the fitted curve at half-maximal effect; % is scaled to controls: 0 for no effect and ±100 for the full control effect; nearly all actives have a fitted effect of over 50% in size
CHX counter = Cycloheximide Counterscreen for Small Molecule Inhibitors of Shiga Toxin. cell reporter, cycloheximide protein synthesis inhibition counterscreen. max response, %. 12% of 300,000 active. AID 2314, 2010; in the data active = max response mostly above about 13%, no sharp cut-off; inactive = mostly below about 14%; also: read at 38.3 µM for the half of the compounds with a filed dose; 0% is about no effect
Shiga toxin inh = A qHTS for Small Molecule Inhibitors of Shiga Toxin | Vero cells, Shiga toxin protein synthesis inhibition reporter | inhibition, % at 38.7 µM | 9.2% of 290,000 active; in the data active = inhibition mostly above about 28%, no sharp cut-off; inactive = mostly below about 43%; also: 0% is about no effect
FMDV inh = High Throughput Screening for Foot and Mouth Disease Virus Antivirals | FMDV antiviral cell-based qHTS | Potency, µM (highest dose often 57.9 µM), for the others: at the top dose activity change, negative = inhibition, hits mostly inhibitors | 1.2% of 410,000 active | AID 1159524, 2015; calls by dose curve; tested in HEK293T cells; also: read-out not given here; potency is read from the fitted curve at half-maximal effect; % is scaled to controls: 0 for no effect and ±100 for the full control effect; nearly all actives have a fitted effect of over 45% in size
MARV entry inh = qHTS for inhibitors of binding or entry into cells for Marburg Virus; Marburg virus pseudotyped entry inhibition, cell reporter; Potency, µM (top dose mostly 37.8 µM), without a hit: at the highest dose activity change, negative = inhibition, actives largely listed as inhibitors; 1.8% of 300,000 active; calls by dose curve; tested in HEK293 cells; also: potency is read from the fitted curve at half-maximal effect; % is scaled to controls: 0 for no effect and ±100 for the full control effect
HCV inhibitor = qHTS Assay for Inhibitors of Hepatitis C Virus (HCV); 3.4% of 340,000 active; Potency, µM (doses to about 41.8 µM), for the others: at the top dose activity change, negative = inhibition, hits mostly inhibitors; Huh7.5.1 HCVcc-Cre infection, luciferase reporter, 44 h; active = well fitted inhibition curve with a large enough effect; inconclusive = small, poorly fitted or top-dose-only effect, or another doubt; inactive = no such curve, though single readings can be large or run the other way; also: potency is read from the fitted curve at half-maximal effect; % is scaled to controls: 0 for no effect and ±100 for the full control effect
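Luciferase read-out (15 sec integration) after a 15 min room-temperature substrate step quantifies HCVcc-Cre infection. Cells, 1,000 per well, had compound added 4 h post-plating, then virus at ~0.5 moi, and were cultured 44 h.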
* = called active by the depositor; ? = inconclusive; . = no result shown; [ ] = remark or other dose.

SMILES	LASV entry inh	CHX counter	Shiga toxin inh	FMDV inh	MARV entry inh	HCV inhibitor
CN(C)c1ccc(/C=C/c2nc3ccccc3s2)cc1	2.24µM*	-3.6	12.1	5.01µM*	2µM*	-8.3%
COc1ccccc1C1CCN(Cc2ccc(Cl)cc2Cl)CC1	-6.8%[46.1 µM]	-5.6	-4.6	-13.6%	?	-13.8%
CC(C)NC(=O)C(=O)NCCC1CCCCN1S(=O)(=O)c1cccs1 (stereo not given)	13.7%	.	.	-24.7%	10.5%	10.6%
CN(C)CCC(=O)NCC1OCCc2ccccc21 (stereo not given)	3.1%	-2.7	2.4	-21.2%	-4.1%[46.1 µM]	6.4%
Cc1ccc(Oc2cnc3ccccc3n2)cc1	?	58.2*	102.8*	57.9%	20.1%	17.2%
COc1ccc(NC(=O)c2cccc(N3C(=O)C4C5C=CC(C6CC56)C4C3=O)c2)cc1 (stereo not given)	-19.4%	-3.2	9.3	39.8µM*	?	.
O=C(CSc1ccc2nc(-c3ccccc3)cn2n1)NCC1CCCO1 (stereo not given)	.	22.8*	69.9*	8.2%	.	-23.4%
CC(CO)(CO)NCc1ccc(-c2ccccc2)cc1	12.6%	7.1	13.0	25.9%	27.9%	?
Cc1ncc(S(=O)(=O)c2ccccc2)c(-c2ccccc2)n1	2.0%	-4.0	-17.7	-17.6%	-17.9%	16.4%
Cc1cccc(NC(=O)CSc2nc3ccccc3nc2N2CC(C)OC(C)C2)c1 (stereo not given)	.	11.4*	11.1	-0.3%	.	11.2µM*
O=C(Nc1ccnn1C1CCN(Cc2ccccc2)CC1)c1ccccc1Cl	.	-1.9	-2.8	-29.1%	.	2.8%
O=C(Nc1ccc(SC(F)F)cc1)C1CC(=O)N(Cc2ccccc2)C1 (stereo not given)	3.1%	15.2*	26.4*	19.9%	5.4%	11.2%
CCn1c(O)c(/C=N/NC(=O)c2ccccc2)c(=O)[nH]c1=S	.	31.4*	44.2*	11.2%	.	12.0%
O=C(Nc1nc(-c2ccc(Cl)s2)cs1)c1ccccc1	1.0%	41.9*	44.8	-17.2%	-21.1%[46.1 µM]	?
CN(CC(=O)Nc1cccc(F)c1)C(=O)c1cc(-c2cccs2)nn1-c1ccccc1	4.1%	.	.	?	-18.7%	11.2µM*
C=CC[C@@H](CC(=O)N(CCO)Cc1ccccc1)C(=O)N[C@H](COC(=O)[C@@H](CC=C)CC(=O)OC(C)(C)C)C(C)(C)C	.	.	.	-22.4%	.	?
COc1ccc(CNC(=O)N2CCN(c3ccccc3OC)CC2)cc1	0.2%	-1.4	-12.2	0.0%	4.9%	-21.6%
Cc1c(C(=O)NCc2ccc(Cl)cc2)sc2nc3n(c(=O)c12)CCCC3	-3.0%[46.1 µM]	.	.	-11.5%	.	.
COc1ccc(NC(=O)C2C(c3ccccc3)C2(Cl)Cl)cc1 (stereo not given)	.	7.1	1.9	-14.2%	.	?
O=C(O)c1ccc(NC(=S)NC(=O)c2cccnc2)cc1	25.5%[46.1 µM]	3.5	29.4	-12.8%	26.0%[46.1 µM]	5.9%
CCOC(=O)c1ccc2nc(NC(C)=O)sc2c1	?	47.9*	56.4	24.4%	?	-14.0%
CCOc1ccc(OCC)c(NS(=O)(=O)c2cc(-c3cnc(C)o3)ccc2OC)c1	-10.3%[46.1 µM]	.	.	31.5%	.	.
COc1ccccc1CNC(=O)CN1C(=O)NC(Cc2ccccc2)(c2ccccc2)C1=O (stereo not given)	-18.3%	.	.	-10.1%	?	-23.2%
Cc1csc2nc(-c3ccc(NS(=O)(=O)c4cccc(F)c4)cc3)cn12	10.6%[46.1 µM]	.	.	14.8%	.	.
O=C(/C=C/c1ccc(F)cc1)NCc1ccco1	?	45.9*	93.8*	35.4%	-3.9%	-2.3%
SMILES	LASV entry inh	CHX counter	Shiga toxin inh	FMDV inh	MARV entry inh	HCV inhibitor
CC(C)CNC(=O)COc1ccccc1[N+](=O)[O-]	-15.4%	13.7	7.1	11.3%	?	15.6%
Brc1c(CSc2nc3ccccc3s2)nc2ncccn12	11.0%	23.5*	42.8	6.7%	?	-5.6%
COc1ccc(NC(=O)CSc2nnc(C3CCCCC3)n2N)cc1OC	.	-0.2	7.1	-15.3%	.	16.1%
CCS(=O)(=O)n1nc(-c2ccco2)nc1SC	3.0%	7.3	42.2	-0.4%	-10.1%	13.7%
COc1ccc(OC)c(NC(=O)c2cc(-c3c(C)cc(C)cc3O)n[nH]2)c1	.	7.7	35.9	-24.4%	.	10µM*
CCCCOC(=O)N/N=C/C=C/c1ccccc1	-27.8%	20.7*	13.3*	49.6%	?	0.6%
CCCn1nc(C(=O)Nc2ccc3nc(N4CCOCC4)sc3c2)ccc1=O	?	.	.	12.6µM*	?	?
